{"source": "PubChem BioAssay (Tox21)", "note": "Results filed as inconclusive are left out. The source made the active and inactive calls. The call rests on the fitted dose curve; in most records, active means well fitted curve in the direction sought with a large enough effect in the signal ratio in the repeat runs (not every such curve was filed as active); inconclusive means weak or mixed curves, or effect the other way; inactive means no such curve, though single readings can be large or run the other way; the % refers to the signal ratio. On the % scale 0 is the no-effect control and ±100 the full control effect.", "data": [{"target": "Estrogen receptor (Homo sapiens) (UniProt P03372)", "sequence (P03372 whole entry, looked up)": "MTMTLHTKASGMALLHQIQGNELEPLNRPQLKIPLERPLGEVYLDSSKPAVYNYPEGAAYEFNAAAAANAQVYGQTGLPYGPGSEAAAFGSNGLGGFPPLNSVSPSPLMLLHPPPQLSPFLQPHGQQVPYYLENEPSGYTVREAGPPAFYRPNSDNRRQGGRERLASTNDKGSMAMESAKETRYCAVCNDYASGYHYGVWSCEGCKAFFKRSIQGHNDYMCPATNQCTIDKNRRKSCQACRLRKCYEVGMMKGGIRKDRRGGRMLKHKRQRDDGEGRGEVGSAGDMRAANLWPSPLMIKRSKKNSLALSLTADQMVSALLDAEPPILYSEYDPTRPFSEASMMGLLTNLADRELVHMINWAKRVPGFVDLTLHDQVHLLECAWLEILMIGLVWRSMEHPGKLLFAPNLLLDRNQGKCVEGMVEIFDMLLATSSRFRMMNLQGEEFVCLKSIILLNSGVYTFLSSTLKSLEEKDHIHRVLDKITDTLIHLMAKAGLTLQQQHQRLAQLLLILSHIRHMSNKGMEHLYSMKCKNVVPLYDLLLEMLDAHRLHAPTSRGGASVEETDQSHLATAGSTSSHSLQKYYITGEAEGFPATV", "assay": "qHTS assay to identify small molecule antagonists of the estrogen receptor alpha (ER-alpha) signaling pathway (AID 743069)", "conditions": "HEK293 ER-alpha-UAS-bla, beta-lactamase ratio, antagonist mode; series mostly up to 69.4 µM; activity, negative = inhibition: at the top concentration", "excerpt": "National Center for Advancing Translational Sciences [NCATS]\nNIH Chemical Genomics Center [NCGC]\nU.S. Environmental Protection Agency [EPA]\nNational Institutes of Environmental Health Sciences [NIEHS]\nNational Toxicology Program [NTP]\nU.S. Food and Drug Administration [FDA]\nEstrogen receptor (ER), a nuclear hormone receptor, plays an important role in development, metabolic homeostasis and reproduction. Two subtypes of ER, ER-alpha and ER-beta have similar expression patterns with some uniqueness in both types. Endocrine disrupting chemicals (EDCs) and their interactions with steroid hormone receptors like ER causes disruption of normal endocrine function. To identify the compounds that inhibit ER signaling, an ER-alpha-UAS-bla GripTiteTM cell line (Invitrogen, Carlsbad, CA, USA) containing a beta-lactamase reporter gene under the control of an Upstream Activator Sequence (UAS) stably integrated into HEK293 cells was used to screen the Tox21 10K compound library.\nTox21 Assay Protocol Summary:\nER-alpha-bla cells were cultured in assay medium containing 2% charcoal stripped FBS overnight in the culture flasks before the assay was performed. The cells were dispensed at 5,000 cells/5 uL of assay medium per well into black wall/clear-bottom 1536-well plates using a Multidrop Combi (ThermoFisher Scientific, Waltham, MA) dispenser. After the assay plates were incubated at a 37C and 5% CO2 for 4 hr, 23 nL of compounds dissolved in DMSO, positive controls or DMSO only was transferred to the assay plate by a Pintool station (Kalypsys, San Diego, CA), followed by addition of 1 uL of 17beta-estradiol in assay medium using a Flying Reagent Dispenser (Aurora Discovery, San Diego, CA). The plates were incubated at 37C and 5% CO2 for 18 hr. Then 1 uL of LiveBLAzerTM B/G FRET substrate was added using a Flying Reagent Dispenser, the plates were incubated at room temperature for 2 hours, and fluorescence intensity was measured by an Envision plate reader (PerkinElmer, Shelton, CT).", "values": [{"smiles": "CCOC(=O)NC(C)(C)Cc1ccc(Cl)cc1", "activity, negative = inhibition": "-3.56% (inactive)"}, {"smiles": "COP(=O)(OC)O/C(C)=C/C(=O)N(C)C", "activity, negative = inhibition": "8.51% [at 79.1 µM] (inactive)"}, {"smiles": "OP(O)c1ccccc1", "activity, negative = inhibition": "4.68% [at 79.1 µM] (inactive)"}, {"smiles": "CC(C)(C)C(=O)Cl", "activity, negative = inhibition": "-2.2% [at 79.1 µM] (inactive)"}, {"smiles": "CC[C@H](N)c1ccccc1", "activity, negative = inhibition": "-7.91% (inactive)"}, {"smiles": "CCSC(=O)Cl", "activity, negative = inhibition": "-5.36% [at 79.1 µM] (inactive)"}, {"smiles": "COc1cccc(C=O)c1", "activity, negative = inhibition": "2.24% (inactive)"}, {"smiles": "O=C(CCl)NCO", "activity, negative = inhibition": "12.4% (inactive)"}, {"smiles": "OCC(Cl)CCl", "note": "(stereo not given)", "activity, negative = inhibition": "-2.9% (inactive)"}, {"smiles": "CCOP(=S)(OCC)SCCl", "activity, negative = inhibition": "18.6% (inactive)"}, {"smiles": "Cc1ccc2c(c1)C1CN(C)CCC1N2", "note": "(stereo not given)", "activity, negative = inhibition": "4.85% (inactive)"}, {"smiles": "C=C(C)[C@H]1CN[C@H](C(=O)O)[C@H]1CC(=O)O", "activity, negative = inhibition": "-4.3% (inactive)"}, {"smiles": "CN(CCO)CCO", "activity, negative = inhibition": "-3.36% [at 79.1 µM] (inactive)"}, {"smiles": "C=CC1(C)OC(=O)N(c2cc(Cl)cc(Cl)c2)C1=O", "note": "(stereo not given)", "activity, negative = inhibition": "-11.3% (inactive)"}, {"smiles": "CN(C)CCN(C)C", "activity, negative = inhibition": "5.17% (inactive)"}, {"smiles": "N#CN=C1SCCN1Cc1ccc(Cl)nc1", "activity, negative = inhibition": "10.6% (inactive)"}, {"smiles": "NNC(N)=O", "activity, negative = inhibition": "3.68% [at 79.1 µM] (inactive)"}, {"smiles": "CCOC(=O)Nc1cccc(OC(=O)Nc2ccccc2)c1", "activity, negative = inhibition": "-9.63% (inactive)"}, {"smiles": "COc1ccc(CN2CCNCC2)c(OC)c1OC", "activity, negative = inhibition": "-2.22% [at 32.6 µM] (inactive)"}, {"smiles": "O=C(O)c1c(Cl)ccc2cc(Cl)cnc12", "activity, negative = inhibition": "10.3% (inactive)"}, {"smiles": "CS(=O)(=O)c1ccc(C(=O)C2C(=O)CCCC2=O)c(Cl)c1COCC(F)(F)F", "activity, negative = inhibition": "22.2% (inactive)"}, {"smiles": "BrCc1ccc(Br)cc1", "activity, negative = inhibition": "6.51% (inactive)"}, {"smiles": "ClC1=C(Cl)C2(Cl)C(CBr)CC1(Cl)C2(Cl)Cl", "note": "(stereo not given)", "Potency": "inactive"}, {"smiles": "C/C(=N\\NC(=O)Nc1cc(F)cc(F)c1)c1ncccc1C(=O)O", "activity, negative = inhibition": "-2.52% (inactive)"}, {"smiles": "O=c1[nH]oc2c1CCNC2", "activity, negative = inhibition": "4.04% (inactive)"}, {"smiles": "Oc1ccc(Cc2ccc(O)cc2)cc1", "activity, negative = inhibition": "-27.7% [at 79.1 µM] (inactive)"}, {"smiles": "N=C(N)[Se]", "activity, negative = inhibition": "10.1% [at 79.1 µM] (inactive)"}, {"smiles": "O=C(NC(=O)c1c(F)cccc1F)Nc1cc(Cl)c(F)c(Cl)c1F", "activity, negative = inhibition": "42.7% (inactive)"}, {"smiles": "Cc1ccc(S(=O)(=O)N[C@@H](CCCCN)C(=O)CCl)cc1", "activity, negative = inhibition": "13.9% (inactive)"}, {"smiles": "CCOC(=O)c1ncn2c1CN(C)C(=O)c1c(I)cccc1-2", "activity, negative = inhibition": "11.5% (inactive)"}, {"smiles": "O=C(Cl)CCl", "activity, negative = inhibition": "11.2% [at 79.1 µM] (inactive)"}, {"smiles": "CC1NCCOC1c1ccccc1", "note": "(stereo not given)", "activity, negative = inhibition": "-4.86% (inactive)"}, {"smiles": "Cn1c(CCCC(=O)O)nc2cc(N(CCCl)CCCl)ccc21", "activity, negative = inhibition": "22.9% (inactive)"}, {"smiles": "O=C1C2CC=CCC2C(=O)N1SC(Cl)(Cl)Cl", "note": "(stereo not given)", "activity, negative = inhibition": "18.4% (inactive)"}, {"smiles": "CC(Cc1ccccc1)NCCn1cnc2c1c(=O)n(C)c(=O)n2C", "note": "(stereo not given)", "activity, negative = inhibition": "10.1% (inactive)"}, {"smiles": "CC#Cc1cc(C)nc(Nc2ccccc2)n1", "activity, negative = inhibition": "7.29% (inactive)"}, {"smiles": "[O-][Br+2]([O-])O", "activity, negative = inhibition": "5.35% (inactive)"}, {"smiles": "N[C@@H](Cc1ccc(Oc2cc(I)c(O)c(I)c2)c(I)c1)C(=O)O", "activity, negative = inhibition": "-2.61% (inactive)"}, {"smiles": "Cc1cccc2sc3nncn3c12", "activity, negative = inhibition": "32.7% (inactive)"}, {"smiles": "CCOC1Oc2ccc(OS(C)(=O)=O)cc2C1(C)C", "note": "(stereo not given)", "activity, negative = inhibition": "-8.38% (inactive)"}]}]}
